Only some compounds are listed: those with a hit (about 1.4% of all), similar ones and a draw of the others.
FPRL1 binder: ligands of human FPRL1, also counter-screen for FPR ligands; FPRL1-expressing cells, fluorescent ligand binding inhibition, flow cytometry; inhibition, % (test concentration not listed); 24,000 compounds, 0.3% hits;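 further: 0% = buffer alone and 100% = receptor blocker peptide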
Prostate diff: LNCaP prostate cell differentiation activation; flow cytometry side scatter, 4 d; side scatter shift, % at 10 µM; AID 795; 24,000 compounds, 0.56% hits;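 active means side scatter shift above 30%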;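 further: androgen-responsive LNCaP prostate cancer cells in charcoal-stripped serum medium; percent of cells past a gate set so DMSO wells show 10% shift; higher shift means more granular cells and more differentiation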
S aureus QS inh: blocks AIP-induced quorum sensing reporter in S. aureus | S. aureus RN6390 RNAIII-GFP reporter, flow cytometry 3 h | inhibition, % at 2 µM | 24,000 compounds, 0.3% hits;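 active means share of bacteria positive for the green fluorescent reporter and its mean brightness both inhibited by 50% or more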;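 further: 0% = AIP-stimulated control and 100% = unstimulated bacteria without AIP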
FPR ligand: human FPR ligand, with FPRL1 counter-screen; FPR-expressing cells, fluorescent ligand binding, flow cytometry; inhibition, % (test concentration not listed); 24,000 compounds, 0.74% hits;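 further: 0% = buffer wells and 100% = receptor blocker peptide wells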
Target sequence (P21462 whole entry, looked up): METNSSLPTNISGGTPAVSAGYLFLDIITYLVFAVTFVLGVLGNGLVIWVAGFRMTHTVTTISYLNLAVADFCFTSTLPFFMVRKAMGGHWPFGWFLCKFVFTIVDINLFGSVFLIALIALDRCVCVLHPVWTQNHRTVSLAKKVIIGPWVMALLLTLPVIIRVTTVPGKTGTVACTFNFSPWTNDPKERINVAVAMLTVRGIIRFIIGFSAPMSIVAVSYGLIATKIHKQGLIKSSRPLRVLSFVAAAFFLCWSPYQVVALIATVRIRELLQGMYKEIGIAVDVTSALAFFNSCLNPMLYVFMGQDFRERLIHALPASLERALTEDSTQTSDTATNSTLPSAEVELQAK
* hit, by the source's call; nt = no result given; ! = a repeat was not active. Unless noted, no stated cut-off is given here; in the data, active means inhibition above about 30%; inconclusive means no clear call, values can overlap the other calls; inactive means below that.

SMILES	FPRL1 binder	Prostate diff	S aureus QS inh	FPR ligand
COCCCNC(=O)CS(=O)(=O)Cc1nc(-c2cccc(OC)c2)oc1C	0.0	5.0	5.7	10.1
CCOC(=O)c1[nH]c(C)c(/C(O)=C2\C(=O)C(=O)N(CCCN3CCOCC3)C2c2cccnc2)c1C (stereo not drawn)	-2.1	nt	nt	-5.5
Cn1c(=O)c2cc(S(=O)(=O)NC(C(=O)N3CCCCCC3)c3ccccc3)ccc2n(C)c1=O (stereo not drawn)	-2.9	14.0	-8.6	-2.4
COc1cccc(-c2nc(CS(=O)(=O)CC(=O)NCCC(C)C)c(C)o2)c1	2.2	3.0	-2.4	34.1*
CC(C)(C)OC(=O)N1CCC(C(=O)N2CCCCCC2)CC1	-6.9	31.0*	1.2	-9.3
Cc1ccc(Cn2ccc(NC(=O)c3cc(-c4ccc(Br)cc4)on3)n2)cc1	-6.1	35.0*	-1.6	-8.5
COc1cccc(N2CCN(Cc3nc(N)nc(Nc4ccccc4OC)n3)CC2)c1	0.2	12.0	-0.3	0.0
Cc1ccc(NC(=O)N2CCCN(Cc3ccc(F)cc3)C2)cc1C	18.5	39.0*	-1.8	5.6
O=S1(=O)C=C(Sc2nnc(-c3ccccc3)o2)c2ccccc21	7.6	13.0	-14.4	5.8
CC(=O)SCC(=O)N=c1sc2cc(F)ccc2n1C	33.7*	14.0	-0.8	56.3*
CC1=C(C(=O)NCc2ccccn2)C2(CCC(C)CC2)OC1=O (stereo not drawn)	-1.5	1.0	-4.8	-5.7
Cc1cc(NC(=O)CC(C)(C)C)nc2c1c(=O)oc1ccccc12	-10.4	6.0	72.2*!	7.3
COC(=O)c1[nH]c(C)c(/C(O)=C2\C(=O)C(=O)N(CCCN3CCOCC3)C2c2ccccn2)c1C (stereo not drawn)	-2.0	15.0	-1.2	38.1*
Cc1ccc(C(c2nnnn2CCC(C)C)N2CCN(C)CC2)cc1 (stereo not drawn)	4.3	6.0	0.0	4.4
CC(=O)Nc1cc(C(=O)N2CCOCC2)ccc1S(=O)(=O)c1ccc(C)cc1	13.1	37.0*	-3.6	-1.3
Cn1nnnc1SCC(=O)N1CCN(c2cccc(Cl)c2)CC1	-5.5	9.0	3.4	8.8
O=c1[nH]c(NCc2ccccc2)nc2c1CCCC2	0.4	5.0	-5.5	-1.6
Cc1ccc(C2/C(=C(/O)c3ccc(Cl)cc3)C(=O)C(=O)N2CC2CCCO2)o1 (stereo not drawn)	-1.8	nt	nt	60.3*
C=CCOc1ccccc1/C=c1\sc2nc(=O)c(C)nn2c1=O	21.1	6.0	-3.1	13.3
CC(=O)N1CCc2cc(C(=O)CN3CCCN(Cc4ccc(F)cc4)C3)ccc21	-4.0	3.0	-1.0	4.4
O=C(CN1CCOCC1)NCC12CC3CC(CC(C3)C1)C2	-3.1	6.0	-2.3	-2.2
Cc1ccc(-n2nc3c(c2NC(=O)c2ccc(S(=O)(=O)N4CCOCC4)cc2)CSC3)c(C)c1	-8.1	14.0	-2.9	-1.5
Cc1nc2c(C#N)c(C)[nH]n2c(=O)c1Cc1ccccc1	2.3	nt	nt	32.3*
COc1ccc(Nc2nc(N)nc(CN3CCC(Cc4ccccc4)CC3)n2)cc1	6.5	49.0*	3.0	-4.8
COCc1cc(C)c2c(N)c(C#N)sc2n1	-1.6	6.0	-2.8	-5.0
SMILES	FPRL1 binder	Prostate diff	S aureus QS inh	FPR ligand
COC(=O)c1ccc2c(=O)sc(N3CCC(C(N)=O)CC3)nc2c1	-5.8	2.0	-0.4	-5.3
CCc1ccc(NC(=O)c2cc(C)on2)cc1	-1.5	4.0	-3.8	-2.2
O=C(O)CCc1cc(I)c(Oc2ccc(O)c(I)c2)c(I)c1	-1.7	7.0	87.6*	17.1
COCCCN1C(=O)C(O)=C(C(=O)c2ccco2)C1c1cccc(Br)c1 (stereo not drawn)	-6.8	nt	nt	70.4*
Cc1[nH]n2c(=O)cc(Cc3ccccc3)nc2c1C#N	-2.2	5.0	5.1	7.1
Cc1ccc(C)c(/C(O)=C2/C(=O)C(=O)N(CCN3CCOCC3)C2c2ccc(C)o2)c1 (stereo not drawn)	-2.1	nt	nt	-0.5
CCCOc1nc(N)c(C#N)c(-c2ccccc2F)c1C#N	-3.3	15.0	1.0	1.3
COCCCN1C(=O)C(O)=C(C(=O)c2ccco2)C1c1ccc(Br)cc1 (stereo not drawn)	-4.5	8.0	-0.7	47.6*
CCC(CC)C(=O)Nc1c2cnn(-c3ccccc3)c2nc(=O)n1-c1ccccc1	4.3	5.0	-2.1	82.6*
CC1(C)CC(=O)C2=C(C1)NC(=O)CC2c1ccc(N(CCC#N)CCC#N)cc1 (stereo not drawn)	6.0	3.0	-5.1	0.9
CCc1c(C)nc2c(C#N)c(C)[nH]n2c1=O	26.8	nt	nt	49.6*
Cc1nc2c(C#N)c[nH]n2c(=O)c1Cc1ccccc1	-6.8	nt	nt	39.7*
Cc1ccc(NC(=O)c2cc(C)on2)cc1	-0.7	5.0	76.1*	-3.6

Bioassay records as filed in PubChem BioAssay.
